D1 agonist – activates the human D1 dopamine receptor. activation, % at 2 µM. HEK293 T-REx D1 cells, calcium flux, agonist mode. AID 504660. 1% of 360,000 active
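Inducible HEK293 T-REx D1 cells, force-coupled to calcium signalling, were plated at 4000 cells/well with tetracycline and held overnight at 30 C. After no-wash calcium dye loading, compound-evoked calcium rise over 180 s flagged agonists.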
TRHR agonist – agonists of human TRH receptor; AID 493084; activation, % at 2 µM; 0.18% of 360,000 active; TRHR cells, calcium flux fluo-8, FDSS agonist mode
Target sequence (P34981 whole entry, looked up): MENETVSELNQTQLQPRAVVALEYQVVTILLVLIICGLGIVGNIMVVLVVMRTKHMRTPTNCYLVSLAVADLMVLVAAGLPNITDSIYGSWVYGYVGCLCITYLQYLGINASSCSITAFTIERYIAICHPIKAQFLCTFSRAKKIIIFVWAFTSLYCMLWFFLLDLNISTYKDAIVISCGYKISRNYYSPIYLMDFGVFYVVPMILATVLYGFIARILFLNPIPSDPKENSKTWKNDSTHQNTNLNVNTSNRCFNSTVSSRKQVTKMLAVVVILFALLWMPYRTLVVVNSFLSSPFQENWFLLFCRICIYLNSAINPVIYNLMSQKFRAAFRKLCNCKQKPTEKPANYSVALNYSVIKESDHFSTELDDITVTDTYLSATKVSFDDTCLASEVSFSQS
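TRHR-expressing cells, plated overnight in medium with 10% serum, were loaded with fluo-8 calcium dye at room temperature. After a 10 s baseline, library compound was pin-added and calcium release was recorded kinetically (ex 480/em 530) as agonist response.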
Glioma ERSR ind – ER stress response induction in glioma. U87-MG GRP78 promoter luciferase reporter, 16 h. Potency, µM, most hits filed as activators. 0.02% of 420,000 active. AID 602332; active = well fitted activation curve with a large enough effect; note: series mostly up to about 76 µM; nearly all actives have a fitted effect of over 35% in size
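ERSR induction read as luciferase luminescence (Bright-Glo, 10 min at room temperature) in stably transfected human U87-MG glioma cells exposed to compounds for 16 h, using GRP78 as sensor.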
D1 antagonist – human D1 dopamine receptor antagonism; activity change, negative = inhibition, % at 10 µM; HEK293 TREx D1 cells, calcium flux, dopamine EC80; hits give low values; AID 504652; 3.2% of 360,000 active; P21728; in the data active = activity change below about -30%
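Tetracycline-induced HEK293 Trex D1 cells, force-coupled to calcium, dye-loaded; compounds added and read 180 s, then EC80 dopamine added and calcium flux tracked kinetically another 180 s.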
TRHR enhancer – allosterically enhances the human TRH receptor. P34981. TRHR cells, fluo-8 calcium fluorescence, EC20 TRH enhancement. enhancement, % at 2 µM. 0.66% of 360,000 active; in the data active = enhancement above about 30%
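TRHR-expressing cells loaded with fluo-8 calcium dye were read kinetically (ex 480/em 530) during compound addition, then stimulated with an EC20 of TRH (10 nM final). Enhancement of the Gq-mediated intracellular calcium response was scored.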
D1 PAM – potentiators of human D1 dopamine receptor. P21728. HEK293 TREx D1 cells, calcium flux, dopamine EC20 potentiation. potentiation, % at 10 µM. 0.036% of 360,000 active; in the data active = potentiation above about 30%
Large screens that a line does not name were inactive. Hits are enriched below; roughly 4% of the tested compounds scored in any of these assays. Cut-off read from the data, not from the text of the source, unless noted: active = activation above about 30%; inactive = the rest.

CCCCn1c(/C=C/c2ccco2)nc2ccccc21	D1 agonist 30.4
CCOc1ccc(C2OC(=O)Cc3cc(OC)c(OC)cc32)cc1 (configuration not stated)	D1 antagonist -31.1
CCOC(=O)c1cccc(N/C=C/C(=O)c2ccc(OC)c(OC)c2)c1	none
COc1nc(C)ccc1-c1noc(-c2cccs2)n1	D1 antagonist -35
COc1cc2c(cc1O)CCN[C@@]21CS[C@H]2c3c(OC(C)=O)c(C)c4c(c3C(COC1=O)N1C2C2c3c(cc(C)c(OC)c3O)CC([C@@H]1O)N2C)OCO4 (some centres not stated)	none (no result: D1 agonist, TRHR agonist, D1 antagonist, TRHR enhancer, D1 PAM)
CCCCN(CCCC)CCNC(=O)c1cn(C)c2ccc(S(=O)(=O)N3CCOCC3)cc2c1=O	D1 antagonist -35.0
COC(=O)c1ccc(CN2CCCC(C(=O)Nc3cccc(-n4cccn4)c3)C2)cc1 (configuration not stated)	none
O=C(COC(=O)C12CC3CC(CC(C3)C1)C2)Nc1ccc2[nH]c(=O)[nH]c2c1	none
Cc1ccc(C(C(=O)NC2CCCC2)N(Cc2ccco2)C(=O)CCC(=O)Nc2cc(C)on2)cc1 (configuration not stated)	D1 antagonist -32
COc1[nH]c(/N=C/c2ccco2)c(C#N)c1C#N	none (no result: D1 agonist, TRHR agonist, D1 antagonist, TRHR enhancer, D1 PAM)
CCOc1ccc(NC(=O)Nc2cc(OCC(F)(F)F)cc(OCC(F)(F)F)c2)cc1	D1 antagonist -37
CCOC(=O)c1cccc(NS(=O)(=O)c2cc(-c3cnc(C4CC4)o3)ccc2C)c1	none
Cc1cc(CNC(=O)COc2ccccc2)c2ccccc2n1	D1 antagonist -35.4
CN(C)c1ccc(/C=C/C(O)=C2/C(=O)N(C)C3(C)CC2c2ccccc2O3)cc1 (configuration not stated)	D1 agonist 68.8, TRHR agonist 32.0 (no result: Glioma ERSR ind)
COc1c(C)cc(Br)cc1C(=O)Nc1ccc(S(N)(=O)=O)cc1	D1 antagonist -61
COc1ccc(O)c(C(=O)c2cnn(C(=O)c3cc(C)oc3C)c2)c1	D1 antagonist -46
C=CCOc1ccc(/C=N/N2C(=O)C(CC(=O)Nc3ccc(F)cc3F)SC2=NC)cc1 (configuration not stated)	Glioma ERSR ind inconclusive, D1 antagonist -49
CCOC(=O)Cc1c(C)nc(N)[nH]c1=O	D1 antagonist -31
COc1cc(/C=C(/C#N)c2nc3ccccc3c(=O)[nH]2)ccc1O	D1 agonist 34
COc1ccc(CN=C2NN=C(c3ccc(Cl)cc3)CS2)cc1	none
Cc1ccc(-c2csc3nc(-c4ccncc4)[nH]c(=O)c23)cc1	D1 antagonist -34
CCOC(=O)c1c(C)[nH]c(CCC(=O)NCCCN2CCN(c3ccccc3F)CC2)c1C	none
Cc1c(C(=O)NCC(c2ccc(Cl)cc2)N2CCOCC2)oc2ccccc12 (configuration not stated)	none
Cc1ccccc1Cc1nc2cccnc2n1C1CCN(C(=O)CC2NC(=O)c3ccccc32)CC1 (configuration not stated)	none (no result: D1 agonist, TRHR agonist, D1 antagonist, TRHR enhancer, D1 PAM)
N#CC1CC(c2ccccc2)Nc2cc(Cl)ccc2N1 (configuration not stated)	D1 antagonist -90
CCOc1ccc(NC(=O)Nc2ccc3nsnc3c2)cc1	none
Cc1ccc(C)c(S(=O)(=O)N2CCN(C(=O)C3CCN(C(=O)c4ccc(F)cc4)CC3)CC2)c1	none
O=C(c1cccs1)N1CCN(c2nc3ccccc3s2)CC1	D1 antagonist -37
CC#Cc1cc2c(cc1O)CCC1C2CCC2(C)C(O)CCC12 (configuration not stated)	none (no result: D1 agonist, TRHR agonist, D1 antagonist, TRHR enhancer, D1 PAM)
Cc1ccc(CN2C(=O)N/C(=C\c3ccc(N4CCOCC4)cc3)C2=O)cc1	none
Nc1nonc1-n1nnc(C(=O)N/N=C/c2ccccc2)c1CSc1ccc(Cl)cc1	D1 antagonist -46
N=C1C(c2nc3ccccc3[nH]2)=C(O)CN1c1ccc(F)cc1	D1 antagonist -30
COc1ccc2nc(S(=O)Cc3ncc(C)c(OC)c3C)[nH]c2c1 (configuration not stated)	TRHR enhancer 32
COc1cccc(CN2Cc3cccc4c3[C@H](C=CC4)CC2=O)c1	none (no result: D1 agonist, TRHR agonist, D1 antagonist, TRHR enhancer, D1 PAM)
COc1cccc(C(=O)Nc2c3c(nn2-c2ccc([N+](=O)[O-])cc2)CS(=O)(=O)C3)c1	none
C#CCn1c(/C=C/c2ccc(Cl)cc2)nc2ccccc21	D1 antagonist -36.3
Cc1ccc(C(=O)O)cc1NCc1ccncc1	TRHR enhancer 30
COCCCOc1ccnc(CS(=O)c2nc3ccccc3[nH]2)c1C (configuration not stated)	none

Screens from PubChem BioAssay.
